We go through nine molecules from PubChem BioAssay.

Unmarked numbers belong to inactive results.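 Rule for the calls: active = compound whose remaining NAD level is above about 45 nM (limit read from the data); inactive = the rest.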

The target of this experiment is NAD(+) hydrolase SARM1 (Homo sapiens) (UniProt Q6SZW1). Kind of experiment: SARM1 TIR NADase inhibitors, cell lysate, NAD-Glo luminescence (AID 1508614).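 Note: higher remaining NAD means stronger inhibition of SARM1 NADase.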 The conditions noted are these: SAM-TIR HEK293T lysate NADase, at 1 µM, stronger effect = higher value.
NAD(+) hydrolase SARM1 (Homo sapiens), sequence (Q6SZW1 whole entry, looked up): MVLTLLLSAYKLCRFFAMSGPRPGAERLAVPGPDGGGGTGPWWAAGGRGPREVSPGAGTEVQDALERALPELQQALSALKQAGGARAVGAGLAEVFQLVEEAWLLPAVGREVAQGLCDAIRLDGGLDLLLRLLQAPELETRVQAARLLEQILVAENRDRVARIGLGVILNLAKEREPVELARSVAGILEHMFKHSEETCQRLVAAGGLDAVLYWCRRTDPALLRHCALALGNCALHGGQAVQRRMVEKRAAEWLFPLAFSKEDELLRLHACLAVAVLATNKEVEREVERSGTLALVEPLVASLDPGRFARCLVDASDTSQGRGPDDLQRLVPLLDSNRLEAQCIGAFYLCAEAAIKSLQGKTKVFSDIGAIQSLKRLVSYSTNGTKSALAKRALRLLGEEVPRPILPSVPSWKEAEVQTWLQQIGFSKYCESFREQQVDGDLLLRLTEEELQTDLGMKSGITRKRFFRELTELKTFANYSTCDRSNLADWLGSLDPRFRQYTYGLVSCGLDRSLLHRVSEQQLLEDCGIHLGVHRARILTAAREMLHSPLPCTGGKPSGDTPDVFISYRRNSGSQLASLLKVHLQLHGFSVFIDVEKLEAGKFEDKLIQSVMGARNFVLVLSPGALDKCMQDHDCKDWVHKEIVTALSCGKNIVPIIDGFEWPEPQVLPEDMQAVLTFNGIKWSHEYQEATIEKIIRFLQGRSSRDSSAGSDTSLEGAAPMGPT
As to `C#C[C@]1(OC(C)=O)CC[C@H]2[C@@H]3CCC4=C/C(=N\O)CC[C@@H]4[C@H]3CC[C@@]21CC`, the remaining NAD was 10 nM.

For `OC[C@@H](O)[C@@H](O)CO`, the remaining NAD is 10 nM. The value for `CO[C@H]1C[C@H](O[C@@H]2/C(C)=C\C[C@@H]3C[C@@H](C[C@]4(C=C[C@H](C)[C@@H](C(C)C)O4)O3)OC(=O)[C@@H]3C=C(C)[C@@H](O)[C@H]4OC/C(=C/C=C\[C@@H]2C)[C@]43O)O[C@@H](C)[C@H]1O[C@H]1C[C@@H](OC)[C@H](NC(C)=O)[C@H](C)O1` was 10 nM. The result for `CN(N=O)C(=O)N[C@@H](C=O)[C@@H](O)[C@H](O)[C@H](O)CO` reads 10 nM; that for `CC1/C=C/C=C/C=C/C=C/C=C/C=C/C=C/C(OC2O[C@H](C)[C@@H](O)[C@H](N)[C@@H]2O)CC(O)C(C(=O)O)C(O)CC(=O)CC(O)CC(O)CC(O)CC(=O)CCCC(=O)CC(=O)OC1C(C)CC(C)C(O)CC(=O)c1ccc(N)cc1` (some centres undefined), 10 nM; that for `CC(=O)N1CCN(c2ccc(OC[C@@H]3CO[C@@](Cn4ccnc4)(c4ccc(Cl)cc4Cl)O3)cc2)CC1`, 10 nM. The result for `NC(=O)[C@@H]1CCCN1C(=O)[C@H](Cc1cnc[nH]1)NC(=O)[C@@H]1CCC(=O)N1` reads 10 nM; that for `Nc1ncnc(Nc2ccc(Cl)cc2)n1`, 10 nM.

Consider `CC(=O)OCC(=O)[C@@]1(O)CC[C@H]2[C@@H]3CCC4=CC(=O)C=C[C@]4(C)[C@@]3(Cl)[C@@H](Cl)C[C@@]21C`, for which the remaining NAD is 10 nM.
